Only some compounds are listed: those with a hit (about 12% of all), similar ones and a draw of the others.
L3MBTL1 block – L3MBTL1 (human) inhibition. Q9Y468. AlphaScreen L3MBTL1–H3K9me1 peptide binding. Potency, µM (highest dose often 57.1 µM), usual class: inhibitors. 0.66% of 230,000 active. AID 485360; note: nearly all actives have a fitted effect of over 60% in size
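L3MBTL1 50 nM + b-AHA-H3(1-15)K9me1 75 nM, 30 min RT; compound added, 30 min RT; streptavidin donor/Ni-chelate acceptor beads 10 ug/mL each final, 30 min RT dark; AlphaScreen read.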
BAZ2B inh – BAZ2B (human) inhibition; Q9UIF8; AlphaScreen BAZ2B-H3K14Ac peptide displacement; Potency, µM (series often up to 114 µM), usual class: inhibitors; 4.4% of 360,000 active; note: nearly all actives have a fitted effect of over 60% in size
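Inhibition is scored as reduced AlphaScreen emission. The BAZ2B/b-H3(5-23)K14Ac complex (50 nM each) in PBS pH 7.4, 0.01% Tween-20 meets compound (up to 110 uM) for 30 min at RT before bead addition.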
HP1b binding inh – inhibitors of HP1-beta chromodomain binding to methylated histone tails; P83916; AlphaScreen HP1-beta / biotin-H3K9me3 peptide binding; Potency, µM (titrated, usually from 114 µM), hits mostly inhibitors; 0.56% of 390,000 active; note: nearly all actives have a fitted effect of over 70% in size
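HP1-beta protein (50 nM final) preincubated 30 min at room temperature with biotinylated H3(1-18)K9me3 peptide (50 nM) in PBS pH 7.4, 0.01% Tween-20, then compound added for 30 min. AlphaScreen streptavidin donor/nickel chelate acceptor beads (10 ug/mL final), 30 min dark, luminescence read.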
JMJD2A Tudor – inhibitors of human JMJD2A Tudor domain; AlphaScreen JMJD2A-Tudor / H3K4me3 peptide binding; Potency, µM (highest dose often 114 µM), most hits filed as inhibitors; 4.4% of 390,000 active; AID 504339; note: nearly all actives have a fitted effect of over 50% in size
Target sequence (O75164 whole entry, looked up, the tested form may be a part): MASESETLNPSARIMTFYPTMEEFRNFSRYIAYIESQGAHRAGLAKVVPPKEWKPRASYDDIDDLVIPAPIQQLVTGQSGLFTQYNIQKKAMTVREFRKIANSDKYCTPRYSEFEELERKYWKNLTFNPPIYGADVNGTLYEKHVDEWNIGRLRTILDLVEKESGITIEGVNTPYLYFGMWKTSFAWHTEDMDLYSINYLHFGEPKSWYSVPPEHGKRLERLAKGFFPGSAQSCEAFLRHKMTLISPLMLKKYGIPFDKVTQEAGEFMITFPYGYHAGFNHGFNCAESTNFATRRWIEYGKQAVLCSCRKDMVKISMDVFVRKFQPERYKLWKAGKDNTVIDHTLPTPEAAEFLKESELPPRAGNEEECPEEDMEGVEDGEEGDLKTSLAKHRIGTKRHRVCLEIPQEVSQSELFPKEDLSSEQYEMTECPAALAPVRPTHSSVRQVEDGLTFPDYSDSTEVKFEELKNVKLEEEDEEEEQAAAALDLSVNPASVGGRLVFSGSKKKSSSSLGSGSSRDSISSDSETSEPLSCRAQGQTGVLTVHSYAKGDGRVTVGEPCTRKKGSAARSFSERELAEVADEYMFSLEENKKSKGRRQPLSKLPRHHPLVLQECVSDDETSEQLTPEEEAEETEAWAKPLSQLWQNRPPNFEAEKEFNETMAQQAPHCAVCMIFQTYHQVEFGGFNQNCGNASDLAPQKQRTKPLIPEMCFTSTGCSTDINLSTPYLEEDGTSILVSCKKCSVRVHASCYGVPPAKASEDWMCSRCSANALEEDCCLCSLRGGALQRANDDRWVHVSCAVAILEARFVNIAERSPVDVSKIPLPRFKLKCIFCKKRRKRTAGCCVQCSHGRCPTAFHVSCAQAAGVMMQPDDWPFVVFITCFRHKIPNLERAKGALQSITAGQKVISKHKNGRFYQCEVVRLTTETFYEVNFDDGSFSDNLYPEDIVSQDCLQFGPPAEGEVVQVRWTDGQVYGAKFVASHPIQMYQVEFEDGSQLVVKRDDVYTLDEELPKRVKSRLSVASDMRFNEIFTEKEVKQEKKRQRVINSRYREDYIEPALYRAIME
Sfp PPTase inh – Sfp phosphopantetheinyl transferase inhibition. Potency, µM, hits mostly inhibitors. Biochemical Sfp PPTase activity, qHTS. Q9F4F7. 3.5% of 310,000 active;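 note: the enzyme is Sfp with the accession as filed and its product quenches rhodamine fluorescence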
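Sfp 15 nM + cpd, 15 min RT; start w/ rhodamine-CoA 5 uM, BHQ-2-YbbR 12.5 uM (final); 50 mM Hepes pH 7.6, 10 mM MgCl2, 0.01% NP-40, 0.01% BSA; read 525/598 nm at 0 and 30 min.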
G9a block – inhibitors of human histone lysine methyltransferase G9a | Q96KQ7 | Potency, µM (doses to about 102 µM), actives largely listed as inhibitors | G9a H3K9 monomethylation, AlphaScreen, 2 h | 8.8% of 350,000 active; note: nearly all actives have a fitted effect of over 75% in size
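Chemiluminescent proximity detection of H3K9 monomethylation, read after 10 min bead incubation in the dark. Reaction: 20 nM G9a, 500 nM biotin-H3K9 peptide, 20 uM SAM cofactor, 2 h, room temperature, following 15 min enzyme-compound preincubation.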
Hits are given with their value; . = inactive; ? = inconclusive; / = not tested or not shown; ! = not confirmed by another sample; [ ] = remark or other dose. Calls come from the whole dose curve; as a rule, active = well fitted curve in the direction sought with a large enough effect; inconclusive = small, poorly fitted or top-dose-only effect, or another doubt; inactive = no such curve, though single readings can be large; an effect the other way counts as inactive or inconclusive.

SMILES | L3MBTL1 block | BAZ2B inh | HP1b binding inh | JMJD2A Tudor | Sfp PPTase inh | G9a block
CNC(=S)N/N=C(\C)c1ccc2c(c1)OCCO2 | . | ? | . | . | 50.1µM | .
CCCCc1nnc(NC(=O)c2oc3ccccc3c2C)s1 | . | . | . | . | / | .
CC(C)N1C(=O)CC2(CC[N+](C)(CCOC(=O)C(c3ccccc3)c3ccccc3)CC2)C1=O (configuration not stated) | . | 45µM | . | . | ? | ?
COC(=O)C1=C(C)Nc2[nH]c(=S)[nH]c(=O)c2C1c1ccc(O)cc1 (configuration not stated) | . | . | . | ? | 6.3µM | 8.9µM
Cc1ccc(CNC(=O)C2CCN(c3nc4ccc(C)cc4[nH]3)CC2)cc1 | / | . | . | . | / | .
CC(C(Sc1ccccc1N)c1ccccc1)[N+](=O)[O-] (configuration not stated) | / | . | ? | 20µM | 3.98µM | 3.16µM
CC1=CC(C)(C)Nc2ccccc21 | ? | 50.1µM! | . | ? | 79.4µM | .[0.501 µM]
Cc1ccc(NC(=S)Nn2cnnc2)c(C)c1 | / | ? | / | / | 40µM | 10µM
COc1ccc(C2=NNC(=Nc3cc(S(=O)(=O)N(C)C)ccc3C)SC2)c(OC)c1 | ? | . | . | . | ? | .
C/C=C/C(=O)N1CC2(CC(c3cccc(NC(=O)CC)c3)=NO2)C[C@H]1C(N)=O (some centres not stated) | / | . | . | . | . | ?
O=C(NCc1ccco1)c1ccc(Oc2ccccc2)cc1 | / | . | . | . | 79µM | ?
CCOc1ccc(-c2cc(N)n(S(=O)(=O)c3cccc4nsnc34)n2)cc1 | / | ? | . | ? | . | 22µM
Cc1cccc(NS(=O)(=O)c2cccs2)c1 | / | . | . | . | . | .[12.7 µM]
CCN(CC)C(=O)c1[nH]cnc1C(=O)NCC(=O)OCc1ccccc1 | . | . | . | . | . | 79µM
CN(CC(=O)Nc1cccc(F)c1)C(=O)c1ccc2c(c1)OCCO2 | . | . | . | . | / | 10µM
Cc1ccc(Nc2ncnc3nc[nH]c23)cc1 | / | / | . | . | / | /
CCCOC1(C(F)(F)F)NC(=O)N(c2cccc(Cl)c2)C1=O (configuration not stated) | / | . | . | . | / | .
Cc1ccc(OCc2nnc(SCC(=O)c3ccccc3)n2-c2ccccc2)cc1 | . | . | . | . | . | ?
Cc1ccc(C)c(N2CCN(S(=O)(=O)c3cc(C(=O)Nc4cc(Cl)cc(Cl)c4)ccc3F)CC2)c1 | / | . | . | . | / | .
COc1ccc(OC)c(-n2c(C)ccc2-c2ccc(S(C)(=O)=O)cc2)c1 | / | 45µM | . | ? | . | ?
O=C(O)c1ccc(Nc2nc(-c3cccnc3)cs2)cc1 | / | . | . | . | 89.1µM | ?
CCOC(=O)c1sc(NC(=O)C2c3ccccc3Oc3ccccc32)c(C#N)c1C | / | . | . | . | / | 2.2µM
O=C(O)CO | / | / | / | / | . | /
Cc1cccc2cc(C#N)c(NCCNC(=O)COc3ccccc3)nc12 | . | . | . | . | 50µM | .
O=C(/C=C/c1ccccc1)NNc1ccc(Cl)cc1 | . | ? | . | . | . | 8.91µM
SMILES | L3MBTL1 block | BAZ2B inh | HP1b binding inh | JMJD2A Tudor | Sfp PPTase inh | G9a block
S=c1[nH]nc(-c2ccc(Br)cc2)n1Cc1ccccc1 | . | ? | . | ? | . | 10µM
C/C(=C\c1ccccc1)CN1CCC(C(=O)N2CCCCC2)CC1 | . | ? | ? | 7.9µM | . | ?
CC(=O)Nc1ccc(S(=O)(=O)c2cc(O)ccc2O)cc1 | . | . | ? | . | . | 13µM
CCOC(=O)c1c(N)sc(C)c1-c1ccccc1 | / | / | / | / | 35µM | 18µM
CCC1CN(C(=O)N2CCC(C(=O)NCc3cccs3)CC2)c2ccccc2O1 (configuration not stated) | / | . | . | . | / | .
CCOc1ccc(C2=C(C(=O)CC)Sc3nncn3N2C(=O)CC)cc1 | / | . | . | . | / | .
Cc1cc(-c2csc(NCc3ccccc3)n2)c(C)n1C | . | 40µM | . | 45µM | ? | 8.9µM
CC1CCCC(C)N1/N=C/c1ccc([N+](=O)[O-])cc1 (configuration not stated) | / | 40µM | ? | 35µM | . | .[2.33 µM]
O=C(CCCCC(=O)NN=Cc1ccc(Cl)cc1)NN=Cc1ccc(Cl)cc1 | / | / | . | . | / | /
Cc1ccc(-c2csc(N/N=C/c3ccco3)n2)cc1 | . | ? | . | 50µM | 89µM | ?
COc1ccc(C(=O)COC(=O)c2cc(-c3ccccc3)nc3c(C)cccc23)cc1 | / | . | . | . | / | .
CCN(CC)c1ccc(-n2nc3cc(C)c(NC(=O)c4ccccc4F)cc3n2)cc1 | / | . | . | . | / | .
O=C(O)CCc1ccc(S(=O)(=O)Nc2ccccc2N2CCCCC2)cc1 | . | / | . | . | / | /
CCNC(=O)c1c(NC(=O)Cc2coc3ccc(CC)cc23)sc2c1CCCC2 | / | . | . | . | / | .
COc1cc(C)c(CNc2ccc(OC)c(OC)c2)cc1C | . | 45µM | / | / | . | ?
N#Cc1sc2nc(-c3ccccc3)cc(-c3ccco3)c2c1N | ? | ? | . | 56.2µM | 79.4µM | 8.91µM
O=C(COc1ccccc1)NCCSCc1ccco1 | ? | ? | . | ? | . | .
COc1ccc(Br)cc1C(=O)N/N=C/c1ccc([N+](=O)[O-])cc1 | . | . | . | . | . | .
O=C(Cn1cnc2onc(-c3ccc(F)cc3)c2c1=O)Nc1cccc(C(F)(F)F)c1 | / | . | . | . | / | .
CCN(CC)CCCNCC(=O)Nc1ccc(OC)c(Cl)c1 | . | 50µM | / | / | . | 8.9µM
COC(=O)c1scc(C)c1S(=O)(=O)Nc1ccc(C)cc1 | . | . | . | . | 50µM | /
Cc1[nH]n(-c2ccccc2)c(=O)c1C=Nc1ccc(S(N)(=O)=O)cc1 | / | . | . | . | . | ?
CCOc1ccc(S(=O)(=O)Nc2ccc3c(c2)CCCN3S(=O)(=O)c2ccc(C)cc2)cc1 | / | 56µM | . | . | / | ?
O=C(O)c1ccc(COc2ccc3ccccc3c2/C=C2/NC(=O)N(Cc3ccc(F)cc3)C2=O)cc1 | ? | 28µM | ? | 20µM | 71µM | ?
COc1cc(C(C2C(=O)CC(C)(C)CC2=O)C2C(=O)CC(C)(C)CC2=O)cc(OC)c1OC | / | . | . | . | ? | 44.7µM
COc1cccc(/C=C2\N=C(SC)SC2=O)c1OC | . | . | . | . | . | .
COC(=O)c1cc2c(cc1N)OCCO2 | . | ? | . | . | ? | 56µM
COCCNCc1ccc(Cl)cc1Cl | . | . | . | . | . | ?
Cc1ccc(C2C3=C(CCCC3=O)Nc3[nH]c(=S)[nH]c(=O)c32)cc1 (configuration not stated) | . | 79µM | . | 10µM | 7.9µM | .[2.33 µM]
CCN1/C(=C\C(C)=O)Sc2ccc(OC)cc21 | / | . | . | . | . | 5µM
